Shown are actives, neighbours in structure and some others; about 7.8% of the full set was active somewhere.
MARV entry inh = Marburg virus entry inhibition | 300,000 compounds, 1.8% hits | AID 540276 | Potency, µM (doses to about 37.8 µM), for the others: at the highest dose activity change, negative = inhibition, most hits filed as inhibitors | Marburg virus pseudotyped entry inhibition, cell reporter; calls by dose curve; tested in HEK293 cells; also: potency is read from the fitted curve at half-maximal effect; % is scaled to controls: 0 for no effect and ±100 for the full control effect
HCV inhibitor = HCV inhibition | Huh7.5.1 HCVcc-Cre infection, luciferase reporter, 44 h | Potency, µM (titrated, usually from 41.8 µM), for inactives: at the top dose activity change, negative = inhibition, most hits filed as inhibitors | 340,000 compounds, 3.4% hits; also: potency is read from the fitted curve at half-maximal effect; % is scaled to controls: 0 for no effect and ±100 for the full control effect
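Seed cells (1,000/well) for 4 h; treat with compound and infect with HCVcc-Cre, moi about 0.5. Incubate 44 h, then detect luciferase activity.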
Vaccinia Venus = vaccinia inhibition (Venus reporter). Vaccinia virus Venus reporter expression, fluorescence. Potency, µM (series often up to 36.5 µM), for the others: at the highest dose activity change, negative = inhibition, hits mostly inhibitors. AID 720580. 330,000 compounds, 0.46% hits; calls by dose curve; tested in A549 cells; also: potency is read from the fitted curve at half-maximal effect; % is scaled to controls: 0 for no effect and ±100 for the full control effect; nearly all actives have a fitted effect of over 30% in size
Lassa entry inh = inhibitors of Lassa virus binding or cell entry | Potency, µM (series often up to 37.9 µM), inactives show at the highest dose activity change, negative = inhibition, usual class: inhibitors | Lassa virus pseudotype entry inhibition, cell reporter | 300,000 compounds, 1.2% hits | AID 540256; calls by dose curve; tested in HEK293 cells; also: potency is read from the fitted curve at half-maximal effect; % is scaled to controls: 0 for no effect and ±100 for the full control effect; nearly all actives have a fitted effect of over 50% in size
HCMV antiviral = inhibitors of human cytomegalovirus; HFF cells, HCMV-luciferase reporter, 72 h; active compounds read low; activity change, negative = inhibition, % at 57.5 µM; 410,000 compounds, 4.5% hits; AID 1259415; in the data active = activity change below about -60%; inconclusive = no clear call, values can overlap the other calls; inactive = above about -39%; also: % is scaled to controls: 0 for no effect and ±100 for the full control effect
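Two compound doses tested in HFFs infected with HCMV-luciferase, MOI 1 PFU/cell, 72 h at 37C. Lysate luminescence read with OneGlo; data normalized against buffer-only and 10uM Salinomycin inhibitor controls.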
VACV mCherry inh = vaccinia inhibition (mCherry reporter); Vaccinia virus mCherry reporter infection, fluorescence; Potency, µM (top dose mostly 36.5 µM), for the others: at the top dose activity change, negative = inhibition, actives largely listed as inhibitors; 310,000 compounds, 0.63% hits; calls by dose curve; tested in A549 cells; also: potency is read from the fitted curve at half-maximal effect; % is scaled to controls: 0 for no effect and ±100 for the full control effect; nearly all actives have a fitted effect of over 35% in size
G2M arrest HeLa = inducers of G2/M cell cycle arrest in HeLa cells | shares compounds with MARV entry inh | Potency, µM, most hits filed as inhibitors | 25 compounds, 60% hits | HeLa cell cycle G2/M arrest, Hoechst DNA content imaging
WI-38 cytotox = counter-screen for perinucleolar compartment inhibitors: WI-38 cytotoxicity. shares compounds with MARV entry inh. WI-38 normal lung fibroblasts, ATPLite luminescence ATP viability, 24 h. Potency, µM (highest dose often 46.1 µM), without a hit: at the highest dose activity change, negative = cytotoxicity, most hits filed as inhibitors. 120 tested, under 10 active
PNC inh conf = confirmation of perinucleolar compartment assembly inhibitors; shares compounds with MARV entry inh; PC3M PTB-GFP, PNC prevalence imaging, 16 h; Potency, µM (series often up to 46.1 µM), inactives show at the highest dose activity, negative = PNC inhibition, most hits filed as inhibitors; 120 compounds, 50% hits; AID 2730
PC3M caspase = counter-screen for PNC inhibitors: PC3M caspase 3/7 activation; shares compounds with MARV entry inh; PC3M-GFP caspase 3/7 activation, luminescence, 24 h; 120 tested, under 10 active; AID 2731; activity change, positive = activation, % at 46.1 µM
An asterisk follows results filed as active; i = inactive; ? = inconclusive; / = not tested or not shown; [ ] = remark or other dose. Unless noted, calls follow the shape of the dose curve; as a rule, active = well fitted curve in the direction sought with a large enough effect; inconclusive = small, poorly fitted or top-dose-only effect, or another doubt; inactive = no such curve, though single readings can be large; an effect the other way counts as inactive or inconclusive.

SMILES | MARV entry inh | HCV inhibitor | Vaccinia Venus | Lassa entry inh | HCMV antiviral | VACV mCherry inh | WI-38 cytotox | PNC inh conf | PC3M caspase | others
O=C(NCCCCc1ccccc1)c1cccc(NC(=O)c2ccccc2)c1 | / | -60% | -26% | 12%[46.1 µM] | 0 | -5% | / | / | /
Cc1ccc(C)n1C1C(=O)N(Cc2ccc(Cl)nc2)c2ccccc21 (stereo not given) | / | / | / | / | -3 | / | / | / | /
CC(C)c1ccc(S(=O)(=O)/N=C2/C=C(Sc3ncn[nH]3)C(=O)c3ccccc32)cc1 | ? | 2.5µM* | ? | ? | / | 11µM* | -4% | ? | -4
O=c1[nH]cnc2c1C(c1ccccc1[N+](=O)[O-])c1c(nc[nH]c1=O)O2 | 1% | 9% | / | -6% | 57 | / | ? | -22% | 1
Cc1cc(C(=O)N/N=C/c2cc(Br)cc(Br)c2OC(=O)c2ccccc2)n[nH]1 | -10% | 1% | / | ? | / | / | -12% | ? | 4
Cn1c(=O)[nH]c(=O)c2c1nc(SCCC(=O)O)n2Cc1cccc(Br)c1 | 4%[46.1 µM] | -1% | -8% | -2%[46.1 µM] | 3 | i | / | / | /
Cc1nc(CN2CCN(C(=O)CC3(c4ccccc4Cl)CC(=O)N(C)C3=O)CC2)cs1 (stereo not given) | / | / | 2% | / | / | -7% | / | / | /
Cc1ccc2c(c1)CC(C)N2S(=O)(=O)c1nnc(NC(=O)c2ccccc2F)s1 (stereo not given) | / | / | -15% | 4%[46.1 µM] | 30 | -14% | / | / | /
COCC1CCN(C(=O)c2cc(COc3ccc(F)cc3Cl)on2)C1 (stereo not given) | / | / | -3% | / | 4 | 3% | / | / | /
C[C@]12Cc3cn4c(nc3C=C1CCC1C2CC[C@@]2(C)[C@H]1CC[C@@]2(O)C#N)nc1ccccc14 (stereo not given in full) | 10µM* | / | / | 5.2µM* | / | / | / | / | / | G2M arrest HeLa=?
Cc1c2ccncc2c(C)c2c1[nH]c1ccccc12 | 4.1µM* | ? | 10µM* | 6.5µM* | / | 11µM* | -6% | ? | 3 | G2M arrest HeLa=?
Cc1ccc(CC(=O)N2CCN(c3ccc([N+](=O)[O-])cc3)CC2)cc1 | ? | ? | -17% | -5%[46.1 µM] | -21 | -16% | / | / | /
CN(C)c1ccc(CNC(=O)c2cnc(N3CCNC3=O)s2)cc1 | / | / | / | / | 8 | / | / | / | /
Cc1cc(C(=O)Cn2nnc3ccccc3c2=O)c(C)n1-c1ccccc1F | 3.2µM* | ? | -7% | 1.1µM* | -87* | / | 14µM* | 4.5µM* | -19
CCOC(=O)Cn1c(-c2nonc2NC(=O)c2ccccc2F)nc2ccccc21 | 0.28µM* | ? | 10% | 0.28µM* | -98* | 10µM* | ? | 4.5µM* | 1
O=C(Cc1coc2ccc3ccccc3c12)Nc1nnc(C2CC2)s1 | ? | ? | 13% | 2.5µM* | -77* | 13µM* | -7% | 7.9µM* | 1
COc1ccc(OCc2cc(C(=O)N3CCCC(CO)C3)no2)c2ccccc12 (stereo not given) | -13% | ? | -10% | -12% | 206 | -1% | / | / | /
COc1cc(C(CC2=CCCCC2)NC(=O)C(F)(F)F)cc(OC)c1OC (stereo not given) | 1%[14.2 µM] | / | / | / | / | / | / | / | /
O=C(Nc1ccc(F)c(Cl)c1)c1cc(S(=O)(=O)N2CCCc3ccccc32)ccc1F | / | / | -3%[7.34 µM] | 19%[46.1 µM] | -32 | -4%[7.34 µM] | / | / | /
COc1ccc(-c2cc(C#N)nc(N3CCN(C)CC3)n2)cc1 | ? | 13µM* | -13% | 14% | -24 | -4% | 22% | ? | -8
CCOc1cc(CNC(=O)c2cc(-c3ccc(Cl)s3)nc3ccccc23)ccc1OC | 1%[46.1 µM] | / | -20% | 30%[46.1 µM] | 10 | -18% | / | / | /
Cc1cc(=O)[nH]c(N=N/C(=N/Nc2ccccc2C)c2ccccc2)n1 | 0.79µM* | ? | -7% | 4µM* | -86* | / | -7% | ? | -8
C#CCn1c(S(=O)(=O)Cc2ccc(F)cc2)nc(-c2ccccc2)c1-c1ccccc1 | 0.92µM* | ? | / | 3.7µM* | -97* | / | -24% | 7.9µM* | -3
CCOc1ccc(CN(C)CC(=O)Nc2cc(OC)c([N+](=O)[O-])cc2C)cc1 | 8% | -23% | 0% | 0% | 11 | -9% | -22% | -20% | -8
CSc1nnc2c3ccccc3n(CCc3ccccc3)c2n1 | 0.58µM* | ? | / | 1µM* | -98* | / | -4% | 5µM* | -1
SMILES | MARV entry inh | HCV inhibitor | Vaccinia Venus | Lassa entry inh | HCMV antiviral | VACV mCherry inh | WI-38 cytotox | PNC inh conf | PC3M caspase | others
CCc1ccc(NC(=O)Cn2c(=O)n(-c3ccc(Cl)c(Cl)c3)c(=O)c3c(C)c(C)sc32)cc1 | 12%[46.1 µM] | / | -3% | -22%[46.1 µM] | -13 | -2% | / | / | /
CCOC(=O)CCCCN(Cc1ccccc1F)S(=O)(=O)c1ccc(F)c(C(=O)Nc2cc(Cl)cc(Cl)c2)c1 | / | / | -7% | -8%[46.1 µM] | 19 | -3% | / | / | /
Cn1c(=O)[nH]c(=O)c2c1nc(N1CCCCC1)n2CCSc1nc2ccccc2o1 | 3% | 4% | -9% | / | 5 | -11% | / | / | /
COc1cc(C(=O)Oc2ccccc2/C=N/NC(=O)c2ccc(Cl)cc2)cc(OC)c1OC | 12µM* | 2.8µM* | ? | 11µM* | -99* | ? | ? | ? | -3
COC(=O)c1c(-c2ccccc2)csc1NC(=O)c1c(-c2ccccc2)noc1C | 1µM* | ? | 19% | 0.89µM* | -79* | 6.3µM* | 13% | 4µM* | 1
Cc1ccc(C(C)C)c(OCc2ccc(C(=O)N/N=C/c3ccc(O)cc3O)cc2)c1 | 6.3µM* | 3.2µM* | ? | ? | -97* | 1.6µM* | -7% | ? | -2
CN1CCN(c2ccc(Nc3nccc4[nH]c(-c5cccnc5)cc34)cc2)CC1 | / | / | / | / | 42 | / | / | / | /
O=C(NCc1ccco1)C1CCN(Cc2ccc(F)cc2)CC1 | 2%[46.1 µM] | -7% | -7% | 15% | 2 | / | -6% | -6% | -2
Cc1cnc(C)c(-c2ccc(F)c3c2OC(CNC(=O)/C=C/c2cccs2)C3)n1 (stereo not given) | / | / | -12% | / | / | -6% | / | / | /
CC(=O)Nc1cccc(Oc2ncnc3scc(-c4ccc(C)cc4)c23)c1 | -18% | ? | / | ? | -66* | / | 27% | -1% | -5
O=C(c1ccccc1)c1ccc(OCCCN2CCCC2)cc1 | -17% | 36% | -15% | 11% | -7 | -13% | / | / | /
C=CCNC(=S)N/N=C(\C)c1ccccn1 | 0.26µM* | -29% | / | 0.21µM* | -103* | / | -27% | 5µM* | -3

Screening data: PubChem BioAssay, National Center for Advancing Translational Sciences (NCATS)
